From PubChem BioAssay
Calls of active or inactive are those of the source.

Columns and labels:
Albumin (Bos taurus) = Albumin (Bos taurus) (UniProt P02769); assay: compounds binding labelled BSA control protein – biochemical, small-molecule microarray, Alexa647 label, 635/667 nm fluorescence, artefact control for SMM control protein annotation, profiling panel (AID 1118); conditions: BSA-A647 binding, fluorescence 635 nm, higher = more signal;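 further: score merges 667 nm emission intensity and signal-to-noise per printed compound spot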
[1] = probe aXIP binding to arrayed compounds – biochemical, NeuroSMM set, 635/667 nm fluorescence, primary screen (AID 1119); conditions: small-molecule microarray, higher = more signal, called active from +8 up or from −8 down;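 further: probe is the protein aXip251-270 applied at 1 µg/mL to compound-printed slides; binding of probe to printed compounds measured as 667 nm fluorescence plus signal to noise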
[2] = probe aNOTCH3 binding on compound microarray – biochemical, small-molecule microarray, 635/667 nm fluorescence, primary screen (AID 1120); conditions: higher = more signal;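 further: probe is a biotin-tagged antibody raised against NOTCH3 rather than NOTCH3 protein; score merges spot fluorescence near 667 nm with spot signal to noise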
[3] = probe aNOTCH2 binding on compound microarray – biochemical, small-molecule microarray, 635/667 nm fluorescence, primary screen (AID 1121); conditions: higher = more signal;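 further: score merges feature fluorescence read at 667 nm with its signal to noise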
[4] = target: Carbonic anhydrase 2 (Homo sapiens) (UniProt P00918); assay: compounds binding carbonic anhydrase 2 – biochemical, small-molecule microarray, Alexa647-labelled CAII, profiling panel (AID 1122); conditions: CAII-A647 binding fluorescence, higher = more signal
[5] = COS7 lysate on small-molecule microarray, probe aHis, 635 nm (AID 1123); conditions: COS7 cell lysate, fluorescence, higher = more signal;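 further: z-score combines 667nm fluorescence intensity with signal-to-noise per printed compound spot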
[6] = probe aLAP1 signal on lysate-treated microarray – cell lysate, small-molecule microarray, COS7 lysate, primary screen (AID 1124); conditions: probe aLAP1, fluorescence, higher = more signal;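 further: lysate comes from COS7 cells expressing LAP1 and is applied at 0.3 µg/mL; score merges spot fluorescence near 667 nm with signal-to-noise over triplicate slides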
Sam68 (KHDRBS1) = assay: compounds binding KHDRBS1 protein – biochemical, small-molecule microarray, 635 nm fluorescence, primary screen (AID 1125); conditions: higher = more signal;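 further: score merges 667 nm channel intensity with signal to noise over triplicate slides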
[7] = test system: Chordin-like protein 2 (CHRDL2); assay: compounds binding chordin-like 2 – biochemical, small-molecule microarray, 635 nm fluorescence, primary screen (AID 1126); conditions: fluorescence 635 nm, higher = more signal;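 further: printed compound slides probed with Chrdl2 protein at 4 µg/mL for 1 h at 4 C; score merges 667 nm emission intensity with signal to noise over three replicate slides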
[8] = target: Concanavalin-A (Canavalia ensiformis) (UniProt P02866); assay: compounds binding concanavalin A lectin – biochemical, small-molecule microarray, Alexa647 label, 635 nm, artefact control for SMM control protein annotation, primary screen (AID 1127); conditions: ConA-A647 binding fluorescence, higher = more signal;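 further: z combines 667 nm emission intensity with signal-to-noise across three replicate slides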
[9] = compounds binding Alexa647 anti-His antibody – biochemical, small-molecule microarray, 635 nm fluorescence, artefact control for SMM control protein annotation, primary screen (AID 1128); conditions: higher = more signal;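 further: score merges feature fluorescence with signal-to-noise for each printed compound spot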
[10] = test system: Human papillomavirus type 1a E7 protein (residues 1-88); assay: HPV1a E7 small-molecule binders, primary screen, biochemical, small-molecule microarray, residues 1-88, 635 nm (AID 1129); conditions: small-molecule microarray binding, fluorescence 635 nm; higher = more signal
[11] = target: Focal adhesion kinase 1 (Homo sapiens) (UniProt Q05397); assay: PTK2 protein binding on printed compound slides – biochemical, small-molecule microarray, 635/667 nm fluorescence, BSA, DTT, primary screen (AID 1130); conditions: 635 nm fluorescence, higher = more signal;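 further: composite of spot emission at 667 nm and signal to noise over triplicate slides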
[12] = test system: Fibrinogen (Alexa647-labelled); assay: Alexa647-fibrinogen binding to printed small molecules – biochemical, small-molecule microarray, 635/667 nm fluorescence, artefact control for SMM control-protein annotation, profiling panel (AID 1131); conditions: fibrinogen-A647 binding fluorescence, higher = more signal;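 further: z-score merges 667 nm fluorescence with per-spot signal-to-noise over triplicate slides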
[13] = target: Follistatin (Homo sapiens) (UniProt P19883); assay: FST protein binding to printed compounds – biochemical, small-molecule microarray, 635/667 nm fluorescence, primary screen (AID 1132); conditions: 635 nm fluorescence, higher = more signal
[14] = target: Fibroblast growth factor 2 (Homo sapiens) (UniProt P09038); assay: basic fibroblast growth factor binding to printed compounds – biochemical, small-molecule microarray, 635/667 nm fluorescence, primary screen (AID 1133); conditions: FGF2, fluorescence 635/667, higher = more signal
[15] = JC-1 mitochondrial potential readout, lung cancer cells – cell-based, A549, JC-1 fluorescence, basal, 24 h, 100 nL, profiling panel (AID 1138); conditions: higher = more signal;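 further: A549 lung adenocarcinoma cells under basal conditions with no added stimulus; test concentration not given here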
Lefty1 = Lefty1 protein binding to printed compounds – biochemical, small-molecule microarray, 635/667 nm fluorescence, primary screen (AID 1139); conditions: fluorescence 635/667, higher = more signal
[16] = test system: wheat germ agglutinin (Triticum aestivum), Alexa647-labelled; assay: Alexa647-WGA lectin binding to printed small molecules – biochemical, small-molecule microarray, 635/667 nm fluorescence, artefact control for SMM control-protein annotation, profiling panel (AID 1140); conditions: WGA-A647 binding, 635 nm fluorescence, higher = more signal;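 further: score merges 667 nm feature emission with signal to noise over triplicate slides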
[17] = target: Luciferin 4-monooxygenase (Photinus pyralis) (UniProt P08659); assay: inhibition of purified Photinus pyralis luciferase – biochemical, luminescence, purified enzyme, 2006 set, primary screen (AID 1141); conditions: purified firefly luciferase, SteadyGlo luminescence, 30 min; higher = more signal, called active from +8 up or from −8 down;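 further: cell-free assay with purified firefly luciferase at 100 ng per well in PBS; test concentration not given here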
Chain of Luciferin 4-monooxygenase (Photinus pyralis) (P08659 whole entry, looked up): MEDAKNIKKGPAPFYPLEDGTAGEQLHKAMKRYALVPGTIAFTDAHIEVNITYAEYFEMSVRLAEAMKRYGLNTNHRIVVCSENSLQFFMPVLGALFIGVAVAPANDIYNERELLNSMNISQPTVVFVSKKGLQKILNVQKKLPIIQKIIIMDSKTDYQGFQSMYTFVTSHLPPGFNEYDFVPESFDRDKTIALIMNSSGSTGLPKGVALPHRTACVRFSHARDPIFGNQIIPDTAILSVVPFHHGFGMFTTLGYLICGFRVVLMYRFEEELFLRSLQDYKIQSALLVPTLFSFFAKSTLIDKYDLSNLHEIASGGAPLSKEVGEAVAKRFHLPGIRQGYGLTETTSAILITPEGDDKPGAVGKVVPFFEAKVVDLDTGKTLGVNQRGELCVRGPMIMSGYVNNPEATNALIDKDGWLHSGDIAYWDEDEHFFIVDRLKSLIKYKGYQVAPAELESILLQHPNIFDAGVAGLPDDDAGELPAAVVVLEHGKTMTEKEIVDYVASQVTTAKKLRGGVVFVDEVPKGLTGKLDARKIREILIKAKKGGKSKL

Chain of Focal adhesion kinase 1 (Homo sapiens) (Q05397 whole entry, looked up): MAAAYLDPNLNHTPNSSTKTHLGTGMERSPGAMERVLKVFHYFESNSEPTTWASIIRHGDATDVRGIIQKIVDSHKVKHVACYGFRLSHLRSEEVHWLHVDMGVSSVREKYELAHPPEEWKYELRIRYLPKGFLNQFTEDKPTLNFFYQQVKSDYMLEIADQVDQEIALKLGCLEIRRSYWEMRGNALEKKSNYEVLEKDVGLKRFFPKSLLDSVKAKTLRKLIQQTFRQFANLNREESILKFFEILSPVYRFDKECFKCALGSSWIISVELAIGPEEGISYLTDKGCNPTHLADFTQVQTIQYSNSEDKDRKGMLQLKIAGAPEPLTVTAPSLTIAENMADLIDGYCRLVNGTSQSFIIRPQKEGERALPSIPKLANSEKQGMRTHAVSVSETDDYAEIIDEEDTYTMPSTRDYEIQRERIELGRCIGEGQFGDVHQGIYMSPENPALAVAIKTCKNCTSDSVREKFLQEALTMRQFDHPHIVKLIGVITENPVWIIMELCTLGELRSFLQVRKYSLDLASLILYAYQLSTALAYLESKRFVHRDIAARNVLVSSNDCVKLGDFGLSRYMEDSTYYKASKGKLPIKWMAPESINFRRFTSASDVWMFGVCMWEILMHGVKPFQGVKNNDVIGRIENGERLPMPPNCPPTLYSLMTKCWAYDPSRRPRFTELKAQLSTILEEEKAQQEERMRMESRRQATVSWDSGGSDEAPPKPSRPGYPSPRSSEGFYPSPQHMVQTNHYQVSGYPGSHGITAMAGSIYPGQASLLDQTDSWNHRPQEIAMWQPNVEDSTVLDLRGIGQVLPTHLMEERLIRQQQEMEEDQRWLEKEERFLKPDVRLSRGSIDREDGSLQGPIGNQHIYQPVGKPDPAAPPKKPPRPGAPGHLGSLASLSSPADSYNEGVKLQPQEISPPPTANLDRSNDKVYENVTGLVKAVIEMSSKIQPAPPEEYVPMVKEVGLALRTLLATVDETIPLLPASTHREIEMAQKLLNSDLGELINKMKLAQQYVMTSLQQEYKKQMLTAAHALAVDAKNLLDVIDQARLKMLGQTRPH
Chain of Albumin (Bos taurus) (P02769 whole entry, looked up): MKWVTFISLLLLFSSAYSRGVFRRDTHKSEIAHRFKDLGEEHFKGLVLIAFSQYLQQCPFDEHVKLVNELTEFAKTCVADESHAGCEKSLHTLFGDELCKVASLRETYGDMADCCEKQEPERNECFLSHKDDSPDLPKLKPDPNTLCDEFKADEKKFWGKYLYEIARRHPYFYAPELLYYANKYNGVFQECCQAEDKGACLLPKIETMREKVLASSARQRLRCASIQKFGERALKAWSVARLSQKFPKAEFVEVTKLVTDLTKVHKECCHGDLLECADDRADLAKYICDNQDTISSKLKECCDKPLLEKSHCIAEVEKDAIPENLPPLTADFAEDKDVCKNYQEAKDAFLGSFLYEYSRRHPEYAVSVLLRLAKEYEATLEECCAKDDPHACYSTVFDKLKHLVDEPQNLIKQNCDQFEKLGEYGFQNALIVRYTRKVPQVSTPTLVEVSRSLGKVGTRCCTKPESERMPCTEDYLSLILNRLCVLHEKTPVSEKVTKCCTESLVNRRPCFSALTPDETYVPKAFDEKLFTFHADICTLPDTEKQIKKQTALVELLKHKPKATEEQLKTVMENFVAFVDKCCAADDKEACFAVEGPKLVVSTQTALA
Chain of Concanavalin-A (Canavalia ensiformis) (P02866 whole entry, looked up): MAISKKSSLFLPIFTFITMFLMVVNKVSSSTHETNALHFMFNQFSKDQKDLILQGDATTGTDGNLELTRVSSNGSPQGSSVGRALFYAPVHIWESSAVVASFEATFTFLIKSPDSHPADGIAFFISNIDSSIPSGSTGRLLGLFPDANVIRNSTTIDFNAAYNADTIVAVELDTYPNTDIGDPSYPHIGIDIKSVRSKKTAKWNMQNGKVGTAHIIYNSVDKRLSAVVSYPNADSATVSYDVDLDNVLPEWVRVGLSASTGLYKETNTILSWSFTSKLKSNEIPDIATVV
Chain of Fibroblast growth factor 2 (Homo sapiens) (P09038 whole entry, looked up): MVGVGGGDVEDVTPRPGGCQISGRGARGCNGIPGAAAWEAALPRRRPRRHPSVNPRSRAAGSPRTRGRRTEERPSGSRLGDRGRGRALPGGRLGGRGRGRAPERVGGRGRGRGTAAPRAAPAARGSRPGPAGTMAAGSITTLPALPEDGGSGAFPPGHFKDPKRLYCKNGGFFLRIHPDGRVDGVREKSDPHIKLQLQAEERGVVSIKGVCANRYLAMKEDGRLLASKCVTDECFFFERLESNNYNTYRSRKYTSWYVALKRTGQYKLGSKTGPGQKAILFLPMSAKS
Chain of Follistatin (Homo sapiens) (P19883 whole entry, looked up): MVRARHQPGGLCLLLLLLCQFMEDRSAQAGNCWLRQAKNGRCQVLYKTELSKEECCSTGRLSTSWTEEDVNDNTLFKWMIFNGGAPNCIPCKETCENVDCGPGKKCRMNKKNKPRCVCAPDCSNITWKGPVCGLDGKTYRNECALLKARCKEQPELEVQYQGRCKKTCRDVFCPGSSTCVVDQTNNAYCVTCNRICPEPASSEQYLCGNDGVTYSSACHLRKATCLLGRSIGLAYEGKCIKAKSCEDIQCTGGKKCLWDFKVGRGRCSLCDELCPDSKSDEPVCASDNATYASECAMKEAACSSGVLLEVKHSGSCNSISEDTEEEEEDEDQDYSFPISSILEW

SMILES	composite z-score (Albumin (Bos taurus))	composite Z-score [1]	composite z-score [2]	composite z-score [3]	composite z-score [4]	composite z-score [5]	composite z-score [6]	composite z-score (Sam68 (KHDRBS1))	composite z-score [7]	composite z-score [8]	composite z-score [9]	composite z-score [10]	composite z-score [11]	composite z-score [12]	composite z-score [13]	composite z-score [14]	z-score [15]	composite z-score (Lefty1)	composite z-score [16]	z-score [17]
COc1cc2c(cc1O)C(c1cccs1)N(Cc1ccc([N+](=O)[O-])o1)CC2 (stereo not given)	0.878	3.03 (inactive)	0.029	0.12	0.876	1.35	1.08	0.0376	-0.57	0.364	0.737	0.182	0.215	0.979	0.257	0.478	2.32	-0.795	0.839	-2.26 (inactive)
COCCCNC(=O)[C@@]1(CCS(=O)(=O)c2ccccc2)N=C(c2ccc(OCCCO)cc2)O[C@H]1c1ccccc1N=[N+]=[N-]	0.955	0.164 (inactive)	0.307	-0.0316	0.695	3.05	0.743	1.3	-0.154	1.07	0.328	1.25	-0.0191	1.02	1.3	0.786	-0.341	1.27	1.01	-8.3 (active)
COCCOC(=O)N1C(=O)[C@@]2(c3ccccc31)[C@H](C(=O)N1CCCCCCC1)[C@H]1C(=O)O[C@H](c3ccccc3)[C@H](c3ccccc3)N1[C@@H]2c1ccc(OCCO)cc1	0.445	10.1 (active)	2.33	1.21	1.09	5.19	1.31	1.32	1.68	1.28	3.77	1.35	4.71	1.04	1.58	1.88	-1.35	1.91	1.74	-0.255 (inactive)
COCCOC(=O)N1C(=O)[C@@]2(c3ccccc31)[C@H](c1ccc(OCCO)cc1)N1[C@H](c3ccccc3)[C@H](c3ccccc3)OC(=O)[C@H]1[C@@H]2C(=O)N1CCc2cc(OC)c(OC)cc2C1	0.642	0.158 (inactive)	0.273	-0.0021	0.641	2.4	1.43	1.28	0.584	1.16	2.41	1.2	0.85	0.958	1.3	1.38	-0.0272	1.35	1.17	-0.603 (inactive)
[N-]=[N+]=NCc1ccccc1C[C@@]1(C(=O)NCC(O)CO)N=C(c2ccc(OCCCO)cc2)O[C@@H]1c1ccccc1 (stereo not given in full)	0.992	-0.191 (inactive)	-0.0077	0.0996	0.432	2.82	-0.177	0.331	-0.247	-1.11	1.86	0.0034	-0.225	-0.513	0.602	-0.287	0.663	-1.7	0.276	-1.69 (inactive)
C=C(CCCC)/C(=C/C[C@@H](OC(C)=O)c1ccccc1OCCO)c1cc(C(=O)OC)ccc1OC	0.056	-0.737 (inactive)	-0.0947	-0.103	0.402	0.0769	0.0978	0.166	-0.354	-0.544	-0.9	-0.2	-0.0448	0.259	0.35	0.16	2.6	0.384	0.0424	-2.02 (inactive)
CCCCC(O)C1C=CC2C(=O)N(C)C(=O)C2N1N1CCCCC1 (stereo not given)	0.843	0.257 (inactive)	0.291	0.0675	0.821	2.45	0.536	0.952	0.372	0.0635	1.69	0.678	0.367	1.03	0.971	-0.331	-0.0954	0.412	1.19	0.452 (inactive)
COc1ccc(-c2cc3c(c(Cc4ccccc4)n2)[Si](C(C)C)(C(C)C)OC3)cn1	-0.832	0.168 (inactive)	0.0596	-0.155	-0.272	-0.0385	-0.124	-0.0817	0.21	-0.739	-0.356	-0.875	-0.0985	-0.827	-0.108	-0.328	-0.687	-0.0455	-0.351	0.892 (inactive)
COC(=O)[C@@]1(Cc2ccccc2)[C@H]2c3cc(C(=O)N(C)C)n(CCc4c[nH]c5ccc(O)cc45)c3C[C@H]2CN1C(=O)c1ccccc1	1.01	0.492 (inactive)	0.238	0.153	0.858	2.15	1.29	0.878	-0.676	0.0221	1.53	1.23	0.772	-0.0969	1.35	-0.0235	-0.409	0.171	0.173	-2.82 (inactive)
CC=CC(O)C1C=CC2C(=O)N(C)C(=O)C2N1N(c1ccccc1)c1ccccc1 (stereo not given)	0.803	-0.222 (inactive)	0.0864	0.0843	0.837	-0.213	0.198	-0.113	0.686	0.555	0.573	-0.226	0.0652	0.241	0.803	-0.024	1.32	0.212	0.318	1.36 (inactive)
CC(C)[C@@H](C(=O)O)n1cc(C2(O)CCCCC2)nn1	0.641	-0.283 (inactive)	0.089	-0.161	0.0232	0.303	0.0595	1.01	-0.121	1.04	0.948	1.1	0.167	0.598	0.486	0.2	0.0494	0.528	0.0063	0.983 (inactive)
